Laboratory results as given in PubChem BioAssay AID1508600 (Functional Genomics Laboratory (NCATS/FGL), 2020).
In all, about 53,000 sequences went through this assay and about 3,700 (7%) were called active. The full list was thinned out, with actives kept by preference. Values without a mark were called inactive.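 How the source made its calls: active means gene knockdowns whose robust z-score for IL-1 alpha signal is at least 2 or at most -2, so actives lie on both sides; inactive means the rest.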

Experiment: Components of the Cytosolic LPS Sensing Pathway: Gene Identification via Genome-wide siRNA Screen;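 further: robust z of the log signal after scaling to non-targeting control siRNA wells of the plate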
Details: RAW264.7 macrophages, IL-1a HTRF, actives lie on both sides, screened at 100 nM (by protocol), cells primed 5 h with Pam3CSK4 first
Outline: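 Knockdown: 100 nM siRNA, 48h, RAW264.7. Stimulation: Pam3CSK4 5 h, then LipidA via TransIT-TKO 24 h. Output: supernatant IL-1a HTRF, negative-control-normalized, log robust z-score; viability by CellTiter-Glo.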

Row | Sequence | z-score
1 | GGGCAAUGGAAGAAUUCCUTT against BC030500 | -1.69
2 | CGAGAGUGGGUGGGUUGAATT against Zfp950 | 0.628
3 | GCUGUCAAAUUAACCUGUGTT against Spin2c | -2.31 (active)
4 | GGGCAUCCUGGAUCAUCAUTT against Nlrp6 | -1.64
5 | CCAGGGUGGUCUUUUGAAGTT against Eif1 | -1.66
6 | GCCGUCACAAGAACUGAACTT against Apon | -0.24
7 | GGAAGAAGACAUGCUCACUTT against Pcdhb8 | 1.07
8 | GGAACAAAAACUGGUGCGCTT against Emilin2 | 2.07 (active)
9 | CCUGGAGUUAGUUUGACAGTT against Atf4 | -0.042
10 | CCUCAACUCCCUGUCACACTT against Rnaseh2a | 0.944
11 | GGAAAAAAUUAAAGAGCACTT against Gmcl1 | 2.15 (active)
12 | CCAUAGAGUGGAUAGUCAUTT against Rsl1 | 0.385
13 | CGAUGUUGAGGGAUUAUCUTT against Tstd2 | -2.25 (active)
14 | GCCUAGCAAUGACUGGGAUTT against Sdhaf2 | -0.635
15 | GGCAAAUGGGAAGAAUUCCTT against Mep1b | 0.228
16 | GAUAUAAAGCCUUCAACACTT against Olfr912 | -1.48
17 | CCUAUAGCAAUGGCAGCAGTT against Pkn1 | -1.66
18 | GGAACAAGUUUGUGCUUUCTT against Cpd | 0.728
19 | GGAUCAUAGUUACAAGGCUTT against L3mbtl2 | 0.458
20 | CGCAGUUAUAUUCCACCACTT against Slain1 | -0.317
21 | GCCGAGAGGGAUGUGUAUATT against Psmb1 | -2.54 (active)
22 | GGAGUUGCCCUCAUCUUCATT against Casp6 | -1.59

Row | Sequence | z-score
23 | UCAUUGAGAAAGGAGAAGATT against Cox17 | -0.547
24 | GCGAUAUGCAGAGAAGCGGTT against Prpf8 | -1.63
25 | GGUGUGUGAACCAUGUGUGTT against Olfr157 | -1.03
26 | GGUAUUCCUGUCUCAGGUCTT against Matn1 | -0.59
27 | GGCAGAAAACAAGAUAAAGTT against Eif4h | -0.325
28 | GGUCAAUCUUUGGAGUAUUTT against Stk39 | -0.129
29 | GCAGUCCUCGUCCUCAAAGTT against Btbd10 | 2.16 (active)
30 | GCUAAGUGCUCGAAUCCGATT against Cnppd1 | -0.326
31 | GGAGCACAGGAAAAUAUAUTT against Mdm2 | 0.561
32 | GCAGGUUAGAGUCACUUGUTT against Trim67 | 0.143
33 | GGUCUUUCUUCGAGGAGUCTT against Ccdc33 | -1.03
34 | CCAGAAGUUAGAACAGUUCTT against Rp9 | 1.49
35 | CCAUAGUAUUGAUGUCUGCTT against Nat8f2 | 0.363
36 | GGUCGUUAUCACUCUCUAUTT against Pkd1l3 | 3.34 (active)
37 | GGUUCAUCCAACUUUCAAGTT against Stac3 | 0.587
38 | CCUUAAGCAGAGUUCAAAGTT against Timm22 | 0.197
39 | GGAGAAGAAGGUUCUUGCCTT against Hoxb13 | -1.03
40 | GGAAACAGAGCAAGGAAAATT against Gas7 | 0.613
41 | CCAGUCUUGCCCUUUAGUGTT against Foxi2 | -1.88
42 | GCUCCGUAAGAAGUCUCGUTT against Dhx16 | -0.676
43 | CCUGAAGAGGAUGAUAUGGTT against Fam221a | 0.144
44 | CCAAUAAGGCAUAUGUUUUTT against Scarb2 | -0.608

Row | Sequence | z-score
45 | CGAAGAGAGCUGCAUUAAATT against BC049715 | -1.37
46 | GGACUUGGUGACUUACUUCTT against Smpdl3b | -1.42
47 | GGGACUUGAGUAGCUGACUTT against Sgta | -1.49
48 | UUUACUAGACCUGAUGGCUTT against Olfr815 | 0.732
49 | GCCAGUGGUAUCUGGAAGUTT against Brca2 | 0.0865
50 | CCAAGUUCGUGACAAACAUTT against Trpv1 | -0.0275
51 | GCUGUUUCAAAAGUCAUAUTT against Col11a1 | 1.96
52 | GCUCAUUGAGUACAAGACCTT against Ndufs2 | 1.76
53 | CCGUAAGUCUCGGAUCUCCTT against Plcxd1 | 0.373
54 | GGACACCAUCAAUUGAUUATT against Wdr27 | -0.127
55 | GAUGAAGAAGAGCAGGCUCTT against Gm5168 | 1.18
56 | CCCUCUACUACUGCAUCGUTT against Xkr7 | 1.74
57 | GGAGUGAGACAAGUGUAUGTT against Sprr1a | -0.0345
58 | GCCGGACAACUCUAAUCAGTT against Herpud1 | 3.22 (active)
59 | GGCUCUUACUUCAUCACUATT against Casp4 | -1.9
60 | GGAACUUUUUAAGAUGCGUTT against Ranbp1 | -0.36
61 | GCAUAGGGUCAUUUCAAGCTT against Kif23 | 0.0957
62 | CCAUAGCUCUGGAAUGGUGTT against Kcnt1 | -2.59 (active)
63 | CGACCAGUCACAAUGGUUATT against Edil3 | 1.43
64 | GGGCAACUUUGAGUUCGAATT against Dok2 | 0.294
65 | GGGUUUGGUCGUAAACAGCTT against Limd2 | -1.06
66 | GGUCUUCUCCGAGUACUUUTT against Ap1m1 | 4.38 (active)

Row | Sequence | z-score
67 | CCUUGCUACUCUGAUAACGTT against Tmeff1 | 0.761
68 | GGAUCUGCAUUUCACUAUUTT against Pi4ka | 0.818
69 | GGUGAAAAGGUUGAUGUCATT against Spertl | -0.368
70 | GGUGUACCAGAAUGAGAAGTT against Akr1b3 | 0.611
71 | GGAGAUGCUCAUUUUGAUUTT against Mmp8 | 1.76
72 | GGUUAAAUAUGUAAACCACTT against Slco2b1 | 0.0949
73 | AACACUGGGUACAUCUACATT against H2-Q7 | 1.75
74 | GGAGAGCUGCAUCAAAAAGTT against Prdm16 | 0.545
75 | GCCUUUGUGGACCAUCCAATT against Thy1 | -0.954
76 | GCAUGGUUUAAUGGCUCGGTT against Atpsckmt | -1.93
77 | GCCAUGAUACCUUGUUAUUTT against Plppr5 | 1.08
78 | CCGUGAAUUUGGAUGAUGGTT against T2 | -1.98
79 | GCCAAAUGUGCGUCAUCUATT against Zdhhc25 | -2.54 (active)
80 | GCCACAUUCUUCUCAACCUTT against Tas2r106 | -2.14 (active)
81 | GGAAUUCCCAAGAGAAGGATT against Gk | -5.27 (active)
82 | GGCAUAUGAUGAUAAGUAATT against P2ry14 | 0.691
83 | CCUGUGUCAAUCCUGUGCATT against Ifitm7 | 0.0113
84 | GGUACCAUAUGAGAGCUAATT against Tsr2 | 2.7 (active)
85 | GGAGCUUGCUCAGACUACUTT against Cct8 | -0.914
86 | GCCUCUCCUGUGAAUGACATT against Erlec1 | -0.699
87 | GUUUGAUGAUCACUGGGUCTT against Aqp2 | 1.6
88 | GGAAAUGAAGAGUGUUGAATT against Slc7a3 | -0.4

Row | Sequence | z-score
89 | CCGUAAGAAGGAAAACGCATT against Kcnd1 | -0.506
90 | GGAACAAAGAGGUGAUGUUTT against Olfr109 | -0.949
91 | GGUAGGGACCUAUCCUUGGTT against Cramp1l | -0.518
92 | GCAUCGCUAAGUCCGUCUUTT against Aqp4 | -0.1
93 | GGAACUGUCACAACUGCUATT against Acat3 | 3.22 (active)
94 | GCAGAAUCGCUUCAGUUCUTT against Tmed6 | 0.49
95 | CCUGAUUGACGACAGUAAGTT against Mcrs1 | 0.519
96 | CCUACACUAAAAUUCACCATT against Muc15 | -0.549
97 | GGUUGUAGGAGAGGAAGCCTT against Apobr | -0.572
98 | GGGAUUAUACUAAUCCAACTT against Wdr45 | 1.24
99 | GGAGAAAGAGCAGAGUCUGTT against Cep250 | -2.04 (active)
100 | GGCAAUGAAUUUAACAAUCTT against Zfp874a | -0.351
101 | GGAGGCUCUACUUUUGUAGTT against Olfr611 | -2.16 (active)
102 | GCCAGUGGUAGCGAUAUGATT against Zscan4c | -0.263
103 | GCCCUCAUUUGUCCUACAUTT against Arhgef2 | 0.202
104 | GGAGGAAGUUGAAAAUGAATT against Myom2 | 0.157
105 | GCUUCUAGUCAACAUCCAGTT against Klf15 | 2.07 (active)
106 | GCAAAUCAUUUAGGACCCATT against Amer2 | -2.54 (active)
107 | GCCGCUAGCAUGGUCUAUUTT against Apoa5 | 2.51 (active)
